The results in this text go back to PubChem BioAssay (NCATS).

A short description of assay [1]: Quantitative High-Throughput drug screen in 47 multiple myeloma cell lines against the NCATS MIPE library collection: MMM1_PLB cell viability assay (AID 1918976). Also: nearly all actives have a fitted effect of over 35% in size. The method, boiled down:
(§1)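 Viability after 48 h drug exposure was measured as ATP-dependent luminescence. Cells, 500 per well, sat at 37 °C under 5% CO2; DMSO wells set 100%, media-only wells 0%.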

Assay [2] can be described thus: Quantitative High-Throughput drug screen in 47 multiple myeloma cell lines against the NCATS MIPE library collection: NCIH929_DSMZ cell viability assay (AID 1918978). Also: nearly all actives have a fitted effect of over 35% in size. The method in brief: as §1
Assay [3] in a line: Quantitative High-Throughput drug screen in 47 multiple myeloma cell lines against the NCATS MIPE library collection: OCIMY1_PLB cell viability assay (AID 1918979). Also: nearly all actives have a fitted effect of over 35% in size. The method in brief: as §1
A short description of assay [4]: Quantitative High-Throughput drug screen in 47 multiple myeloma cell lines against the NCATS MIPE library collection: MM1S_ATCC cell viability assay (AID 1918980). Also: nearly all actives have a fitted effect of over 45% in size. The method, boiled down: as §1
The nature of assay [5]: Quantitative High-Throughput drug screen in 47 multiple myeloma cell lines against the NCATS MIPE library collection: LP1_DSMZ cell viability assay (AID 1918982). Also: nearly all actives have a fitted effect of over 35% in size. The method, boiled down: as §1
Assay [6] can be described thus: Quantitative High-Throughput drug screen in 47 multiple myeloma cell lines against the NCATS MIPE library collection: KMS28PE_JCRB cell viability assay (AID 1918983). Also: nearly all actives have a fitted effect of over 35% in size. The method in brief:
as §1

The nature of assay [7]: Quantitative High-Throughput drug screen in 47 multiple myeloma cell lines against the NCATS MIPE library collection: L363_DSMZ cell viability assay (AID 1918984). Also: nearly all actives have a fitted effect of over 40% in size. The method, boiled down:
as §1

A short description of assay [8]: Quantitative High-Throughput drug screen in 47 multiple myeloma cell lines against the NCATS MIPE library collection: OCIMY7_PLB cell viability assay (AID 1918987). Also: nearly all actives have a fitted effect of over 65% in size. The method, boiled down: as §1
The nature of assay [9]: Quantitative High-Throughput drug screen in 47 multiple myeloma cell lines against the NCATS MIPE library collection: OCIMY5_PLB cell viability assay (AID 1918988). Also: nearly all actives have a fitted effect of over 65% in size. The method in brief: as §1
Assay [10] is described as follows: Quantitative High-Throughput drug screen in 47 multiple myeloma cell lines against the NCATS MIPE library collection: OPM1_PLB cell viability assay (AID 1918989). Also: nearly all actives have a fitted effect of over 40% in size. The method in brief: as §1
Assay [11] can be described thus: Quantitative High-Throughput drug screen in 47 multiple myeloma cell lines against the NCATS MIPE library collection: U266_ATCC cell viability assay (AID 1919864). Also: nearly all actives have a fitted effect of over 35% in size. The method, boiled down: as §1
Assay [12] can be described thus: Quantitative High-Throughput drug screen in 47 multiple myeloma cell lines against the NCATS MIPE library collection: XG6_PLB cell viability assay (AID 1919865). Also: nearly all actives have a fitted effect of over 40% in size. The method in brief:
as §1

A short description of assay [13]: Quantitative High-Throughput drug screen in 47 multiple myeloma cell lines against the NCATS MIPE library collection: XG1_PLB cell viability assay (AID 1919866). Also: nearly all actives have a fitted effect of over 35% in size. The method in brief:
as §1

A short description of assay [14]: Quantitative High-Throughput drug screen in 47 multiple myeloma cell lines against the NCATS MIPE library collection: VP6_DJ cell viability assay (AID 1919867). Also: nearly all actives have a fitted effect of over 40% in size. The method in brief:
as §1

Assay [15] can be described thus: Quantitative High-Throughput drug screen in 47 multiple myeloma cell lines against the NCATS MIPE library collection: SKMM1_PLB cell viability assay (AID 1919863). Also: nearly all actives have a fitted effect of over 35% in size. Conditions: SKMM1 myeloma viability, CellTiter-Glo ATP, 48 h; viability: stronger effect = lower value. The method, boiled down: as §1
In general terms: ATP-based viability assays read luminescence as a measure of living cells.

A short description of assay [16]: Quantitative High-Throughput drug screen in 47 multiple myeloma cell lines against the NCATS MIPE library collection: UTMC2_PLB cell viability assay (AID 1919868). Also: nearly all actives have a fitted effect of over 55% in size. The following applies: CellTiter-Glo ATP luminescence, 48 h; viability (% of DMSO control): at 45.8 µM (top of the series). The method in brief:
as §1

A short description of assay [17]: Quantitative High-Throughput drug screen in 47 multiple myeloma cell lines against the NCATS MIPE library collection: MM1R_ATCC cell viability assay (AID 1918981). Also: nearly all actives have a fitted effect of over 35% in size. The method, boiled down: as §1

Records with an inconclusive call do not appear. A number with no mark means an inactive call. Calls of active or inactive are those of the source. Calls follow the shape of the dose curve; as a rule, active = well fitted curve in the direction sought with a large enough effect; inconclusive = small, poorly fitted or top-dose-only effect, or another doubt; inactive = no such curve, though single readings can be large; an effect the other way counts as inactive or inconclusive.
Potency is read from the fitted curve at half-maximal effect.

For the compound `S=C(NCc1ccc2c(c1)OCO2)N1CCN(c2ncnc3c2oc2ccccc23)CC1`, the Potency was 1.21 µM (active) in assay [1]; 4.81 µM (active) in [2]; 42.9 µM (active) in [3]; 3.82 µM (active) in assay [4]; 2.7 µM (active) in [5]; 6.05 µM (active) in assay [6]. The Potency in [7] was 0.605 µM (active); in assay [8], 4.29 µM (active); in [9], 9.59 µM (active); in assay [10] it was 2.41 µM (active); in [11], 12.1 µM (active); in [12], 2.41 µM (active). Moreover, the Potency in assay [13] and in assay [14] was 0.96 µM (active) throughout.
For the compound `CCC(C)n1ncn(-c2ccc(N3CCN(c4ccc(OC[C@H]5CO[C@](Cn6cncn6)(c6ccc(Cl)cc6Cl)O5)cc4)CC3)cc2)c1=O` (some centres not stated), the Potency in [1] was 2.96 µM (active); in [3], 4.18 µM (active); in assay [6], 14.8 µM (active); in [9], 2.96 µM (active); in [15] it was 14.8 µM (active). Besides, the Potency entry in [2], in assay [4], in assay [8], in [10], in assay [11] and in assay [13] was “inactive” each time.
`CC(C)NCC(O)COc1ccc(COCCOC(C)C)cc1` (configuration not stated): the Potency in assay [1] was 7.43 µM (active). Moreover, the Potency entry in assay [2], in assay [3], in assay [4], in assay [11], in [12] and in assay [13] was “inactive” each time. Besides, the Potency result in assay [16] was “inactive”.
On to `CC[C@@H](C)[C@H](NC(=O)[C@H](CC1CCCCC1)NC(=O)c1ccno1)C(=O)N1CCC2(CCc3ccccc32)CC1`, for which the Potency is 11.8 µM (active) in assay [1]; 16.6 µM (active) in [3]; 13.2 µM (active) in assay [17]; 9.35 µM (active) in assay [5]; 8.33 µM (active) in [9]. Further, the Potency entry in assay [10] is “inactive”.
For `O=c1ncn2nc(Sc3ccc(F)cc3F)ccc2c1-c1c(Cl)cccc1Cl`, the Potency in [1] is 20.9 µM (active); in assay [2] it was 18.7 µM (active); in [17], 16.6 µM (active); in [7], 18.7 µM (active); in assay [8], 16.6 µM (active); in [10], 16.6 µM (active). In addition, the Potency in assay [11] is 20.9 µM (active); in assay [12], 13.2 µM (active); in assay [14], 9.35 µM (active). Further, the Potency result in assay [3] and in assay [6] was “inactive” throughout.
As to `CCCS(=O)(=O)Nc1ccc(F)c(C(=O)c2c[nH]c3ncc(-c4ccc(Cl)cc4)cc23)c1F`, the Potency is 26.4 µM (active) in assay [1]; 7.43 µM (active) in [4]; 16.6 µM (active) in [5]; 5.9 µM (active) in [8]; 13.2 µM (active) in assay [9]; 5.26 µM (active) in assay [11]. Besides, the Potency in assay [12] was 2.96 µM (active); in assay [13] it was 7.43 µM (active); in assay [14], 18.7 µM (active); in assay [16], 14.8 µM (active). For the same compound, the Potency result in [7] was “inactive”.
As to `Cn1cc(-c2ccc3nnc(C(F)(F)c4ccc5ncccc5c4)n3n2)cn1`, the Potency in [1] is 5.9 µM (active); in assay [4] it was 8.33 µM (active); in assay [9], 16.6 µM (active). The Potency result in assay [2], in assay [3], in [6] and in assay [16] was “inactive” each time.
Usually viability stands for a per cent measure of how many cells are alive, often set against a control. As for `NCCCC(N)(C(=O)O)C(F)F` (configuration not stated), the Potency in [1] was 0.526 µM (active); in assay [2], 0.0526 µM (active); in [4], 0.105 µM (active); in [5], 1.48 µM (active); in [7], 5.9 µM (active); in assay [9], 0.332 µM (active). For the same compound, the Potency result in [17], in assay [6] and in assay [13] was “inactive” in each case. In assay [15], the viability is 97%.
Regarding `Nc1ncnc2nc(-c3ccc(N4CCOCC4)nc3)cc(-c3cccc(Br)c3)c12`, the Potency in assay [1] is 11.8 µM (active); in assay [2] it was 14.8 µM (active); in assay [4], 23.5 µM (active); in [9] it was 16.6 µM (active); in assay [10], 20.9 µM (active); in assay [12], 10.5 µM (active). Besides, in assay [13], the Potency was 16.6 µM (active). In addition, the Potency entry in [3] was “inactive”.
Turning to `O=C(Nc1cccnc1)N1CCC(Cc2cccc(Oc3ccc(C(F)(F)F)cn3)c2)CC1`, the Potency in assay [1] was 10.5 µM (active); in assay [4], 14.8 µM (active); in [17], 13.2 µM (active); in assay [6], 16.6 µM (active); in assay [7], 4.69 µM (active); in assay [9], 18.7 µM (active). Further, the Potency was 18.7 µM (active) in assay [10]; 18.7 µM (active) in assay [11]; 14.8 µM (active) in assay [12]; 10.5 µM (active) in assay [14]; 14.8 µM (active) in assay [16].
